Measurements from the supplement of paper PMC8975748.
Structures can show the parent of a compound that is named as a salt.

The compounds below were run on Saccharomyces cerevisiae BY4741 SeMeCo community (assay: z-score of subpopulation abundance vs DMSO median, subpopulation auxotrophic for LU; higher = larger share of this subpopulation than in DMSO controls). Details: 10 µM; 24 h; SM minimal medium; subpopulation (auxotrophy): LU.
Method: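 Fluorescent four-plasmid SeMeCo (self-establishing metabolically cooperating S. cerevisiae BY4741 community; plasmids pH-mRuby2, pL-mWasabi, pU-eCFP, pM-TagRFP657) was grown 24 h in minimal SM medium with each Selleck FDA-approved drug at 10 µM in 384-well plates. Cells were fixed and imaged by high-content confocal microscopy. For each auxotrophic subpopulation (and the prototroph), a z-score gives the deviation from the DMSO vehicle-control population median.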

Structure (SMILES) | z-score of subpopulation abundance
COC(=O)C1=C(C)NC(C)=C(C(=O)OCCN(C)Cc2ccccc2)C1c1cccc([N+](=O)[O-])c1 (stereo not given) [Nicardipine HCl] | 0.72
COCC(=O)Nc1cc(Sc2ccccc2)ccc1N=C(NC(=O)OC)NC(=O)OC [Febantel] | -0.37
CN[C@H](CC(C)C)C(=O)N[C@H]1C(=O)N[C@@H](CC(N)=O)C(=O)N[C@H]2C(=O)N[C@H]3C(=O)N[C@H](C(=O)N[C@H](C(=O)O)c4cc(O)cc(O)c4-c4cc3ccc4O)[C@H](O)c3ccc(c(Cl)c3)Oc3cc2cc(c3O[C@@H]2O[C@H](CO)[C@@H](O)[C@H](O)[C@H]2O[C@H]2C[C@](C)(N)[C@H](O)[C@H](C)O2)Oc2ccc(cc2Cl)[C@H]1O [Vancomycin] | 0.08
CC1=C(C(=O)O)N2C(=O)[C@@H](NC(=O)[C@H](N)c3ccc(O)cc3)[C@H]2SC1 [Cefadroxil hydrate] | -0.23
Cc1ncc([N+](=O)[O-])n1CC(O)CCl (stereo not given) [Ornidazole] | -0.8
CN(C)CCOc1ccc(/C(=C(/CCCl)c2ccccc2)c2ccccc2)cc1 [Toremifene Citrate] | 0.34
C[C@](N)(Cc1ccc(O)c(O)c1)C(=O)O [Methyldopa] | -0.35
CC(C)(C)C(=O)C(Oc1ccc(Cl)cc1)n1ccnc1 (stereo not given) [Climbazole] | -2.81
COc1ccc([C@@H]2Sc3ccccc3N(CCN(C)C)C(=O)[C@@H]2OC(C)=O)cc1 [Diltiazem HCl] | -0.4
C/C=C1\[C@H]2C=C(C)C[C@]1(N)c1ccc(=O)[nH]c1C2 [(-)-Huperzine A (HupA)] | -0.37
CN(Cc1ccc(C(C)(C)C)cc1)Cc1cccc2ccccc12 [Butenafine HCl] | -1.41
Nc1cc(C(Cl)=C(Cl)Cl)c(S(N)(=O)=O)cc1S(N)(=O)=O [Clorsulon] | 0.95
CCCCOc1ccc(C(=O)CCN2CCCCC2)cc1 [Dyclonine HCl] | -0.73
CC[C@H](C)C(=O)O[C@H]1C[C@H](O)C=C2C=C[C@H](C)[C@H](CC[C@@H](O)C[C@@H](O)CC(=O)O)[C@H]21 [Pravastatin] | 0.89
COC(=O)C1=C(C)NC(C)=C(C(=O)OC)C1c1ccccc1[N+](=O)[O-] [Nifedipine] | 0.14
CO[C@H]1C[C@@H]2CC[C@@H](C)[C@@](O)(O2)C(=O)C(=O)N2CCCC[C@H]2C(=O)O[C@H]([C@H](C)C[C@@H]2CC[C@@H](OC(=O)C(C)(CO)CO)[C@H](OC)C2)CC(=O)[C@H](C)/C=C(\C)[C@@H](O)[C@@H](OC)C(=O)[C@H](C)C[C@H](C)/C=C/C=C/C=C/1C | 4.31
Nc1c2c(nc3ccccc13)CCCC2 [Tacrine hydrochloride hydrate] | 0.3
CC1(C)S[C@@H]2[C@H](NC(=O)[C@H](N)c3ccccc3)C(=O)N2[C@H]1C(=O)OCOC(=O)[C@@H]1N2C(=O)C[C@H]2S(=O)(=O)C1(C)C [Sultamicillin] | 0.83
COc1ccc(Cl)cc1C(=O)NCCc1ccc(S(=O)(=O)NC(=O)NC2CCCCC2)cc1 [Glyburide (Glibenclamide)] | -0.07
CCN1CCN(c2cc3c(cc2F)c(=O)c(C(=O)O)cn3C2CC2)CC1 [Enrofloxacin] | -0.21

Structure (SMILES) | z-score of subpopulation abundance
O=C1c2c(O)ccc(O)c2C(=O)c2c(NCCNCCO)ccc(NCCNCCO)c21 [Mitoxantrone 2HCl] | 3.06
NC(=O)[C@@H]1CC[C@@H]2CN1C(=O)N2OS(=O)(=O)O [Avibactam sodium] | 1.12
CC(Cc1ccc(O)c(O)c1)C(C)Cc1ccc(O)c(O)c1 (stereo not given) [Nordihydroguaiaretic acid (NDGA)] | -0.29
CCC(=O)Oc1ccc2c(c1)CCC1C2CCC2(C)C(OC(=O)CC)CCC12 (stereo not drawn) [Estradiol dipropionate(17-Beta-Estradiol-3,17-Dipropionate)] | -0.67
Cc1c(-c2ccc(O)cc2)n(Cc2ccc(OCCN3CCCCCC3)cc2)c2ccc(O)cc12 [Bazedoxifene Acetate] | 0.06
Nc1nnc(-c2cccc(Cl)c2Cl)c(N)n1 [Lamotrigine] | 0.85
CC(C)Cc1ccc(C(C)C(=O)O)cc1 (stereo not given) [Ibuprofen] | -2.51
C[C@]1(COc2ccc(N3CCC(Oc4ccc(OC(F)(F)F)cc4)CC3)cc2)Cn2cc([N+](=O)[O-])nc2O1 [Delamanid] | 0.18
COc1ccc2cc([C@H](C)C(=O)O)ccc2c1 [Naproxen Sodium] | -0.46
CN1[C@@H]2CC[C@H]1C[C@@H](OC(=O)c1c[nH]c3ccccc13)C2 [Tropisetron] | 0.87
C#C[C@]1(O)CC[C@H]2[C@@H]3CCC4=CC(=O)CC[C@@H]4[C@H]3CC[C@@]21CC [Levonorgestrel] | -0.04
NC(=O)C(c1ccccc1)(c1ccccc1)[C@@H]1CCN(CCc2ccc3c(c2)CCO3)C1 [Darifenacin HBr] | -0.1
CC(=O)OCC[N+](C)(C)C [Acetylcholine iodide] | -0.57
Cn1nnc(-c2ccc(-c3ccc(N4C[C@H](COP(=O)(O)O)OC4=O)cc3F)cn2)n1 [Tedizolid Phosphate] | -0.94
O=C(O)C1=C(CSc2nnnn2CS(=O)(=O)O)CS[C@@H]2[C@H](NC(=O)[C@H](O)c3ccccc3)C(=O)N12 [Cefonicid sodium] | 0.98
CCn1cc(C(=O)O)c(=O)c2cc(F)c(N3CCNCC3)cc21 [Norfloxacin] | -0.24
O=c1c(-c2ccc(O)cc2)coc2c([C@@H]3O[C@H](CO)[C@@H](O)[C@H](O)[C@H]3O)c(O)ccc12 [Puerarin] | -0.47
CCCC1CC(C(=O)NC(C(C)Cl)C2OC(SC)C(O)C(O)C2O)N(C)C1 (stereo not given) [Clindamycin alcoholate] | -0.02
O=C(C1CCCCC1)N1CC(=O)N2CCc3ccccc3C2C1 (stereo not given) [Praziquantel] | 0.75
CC[C@H]1OC(=O)C[C@@H](O)[C@H](C)[C@@H](O[C@@H]2O[C@H](C)[C@@H](O[C@H]3C[C@@](C)(O)[C@@H](O)[C@H](C)O3)[C@H](N(C)C)[C@H]2O)[C@@H](CC=O)C[C@@H](C)C(=O)/C=C/C(C)=C/[C@@H]1CO[C@@H]1O[C@H](C)[C@@H](O)[C@@H](OC)[C@H]1OC [Tylosin] | 0.45
